Rows were chosen to be rich in hits. Some 2.4% of all compounds tested hit in one or more screens of this group.
CHRM1 PAM – human M1 muscarinic receptor positive allosteric modulators, primary screen, CHO-K1 cells, Fluo-8 calcium fluorescence, 1536-well; Muscarinic acetylcholine receptor M1 (Homo sapiens), P11229; CHO-K1 hM1, ACh EC20; 0% = ACh EC20, 100% = maximal ACh; activation, % at 3 µM; hit rate 0.088% among 360,000; in the data active = activation above about 19%, passing the limit was not always enough
Target sequence (P11229 whole entry, looked up): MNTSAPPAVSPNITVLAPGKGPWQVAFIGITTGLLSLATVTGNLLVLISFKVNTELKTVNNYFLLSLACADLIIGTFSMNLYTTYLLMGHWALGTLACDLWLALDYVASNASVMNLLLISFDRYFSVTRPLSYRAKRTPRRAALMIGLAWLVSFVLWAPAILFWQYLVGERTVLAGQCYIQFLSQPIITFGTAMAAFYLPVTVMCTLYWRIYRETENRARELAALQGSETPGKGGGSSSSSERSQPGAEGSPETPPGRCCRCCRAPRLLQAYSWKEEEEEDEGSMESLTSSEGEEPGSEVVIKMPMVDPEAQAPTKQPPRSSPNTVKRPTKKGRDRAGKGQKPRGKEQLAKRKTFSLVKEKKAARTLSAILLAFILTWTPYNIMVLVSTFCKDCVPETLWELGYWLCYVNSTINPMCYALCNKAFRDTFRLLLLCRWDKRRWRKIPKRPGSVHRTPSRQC
M1 antag – human M1 muscarinic receptor antagonists, primary screen, CHO-K1 cells, Fluo-8 calcium fluorescence, 1536-well. Muscarinic acetylcholine receptor M1 (Homo sapiens), P11229. CHO-K1 hM1, ACh EC80 antagonist. inhibition, % at 3 µM. hit rate 1.3% among 360,000;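 active = percent inhibition above its own plate's cutoff, namely the mean of that plate's compound wells plus 3 SD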;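 note: peak over basal fluorescence ratio during 140 s after agonist addition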
CHO-K1 Ca ag – counter-screen for M1 agonists: effect in parental CHO-K1 cells | hit rate 0.48% among 360,000 | Fluo-8 calcium fluorescence; scaled to maximal ATP response, vehicle zero | activation, % at 3 µM; in the data active = activation above about 15%;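 note: untransfected CHO-K1 host cells lacking M1 receptor as counterscreen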
CHO-K1 Ca PAM – nonselective calcium activators in parental CHO-K1 cells, primary screen, counter-screen for M1 PAM project, cell-based, Fluo-8 calcium fluorescence, full deck, 1536-well; ATP EC20; 0% at ATP EC20, 100% at ATP max; activation, % at 3 µM; hit rate 0.02% among 360,000;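 active = activation above the run cutoff, the mean activation of all test compounds plus 3 SD, cut at about 40% in these data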;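 note: peak over basal fluorescence ratio in a 140 s read after ATP addition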
CHRM1 agonist – human M1 muscarinic receptor agonists, primary screen, Fluo-8 calcium fluorescence, CHO-K1 cells, HTS; Muscarinic acetylcholine receptor M1 (Homo sapiens), P11229; activation, % at 3 µM; CHO-K1 hM1, agonist mode; 0% DMSO, 100% acetylcholine EC100; hit rate 0.33% among 360,000;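 active = activation above the run's mean compound activation plus 3 SD, cut at about 16% in these data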;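 note: peak over basal fluorescence ratio within a 140 s kinetic read after compound addition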
CHO-K1 Ca antag – counter-screen for M1 antagonists: effect in parental CHO-K1 cells | ATP-induced calcium, Fluo-8 fluorescence | inhibition, % at 3 µM | hit rate 0.6% among 360,000;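 active = inhibition above a per-plate cutoff, the plate's mean sample inhibition plus 3 SD, cut at about 24% in these data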
A number is an active result; i = inactive; nt = no result given; ! = not active in a repeat.

SMILES	CHRM1 PAM	M1 antag	CHO-K1 Ca ag	CHO-K1 Ca PAM	CHRM1 agonist	CHO-K1 Ca antag
O=C(NN1C(=O)C2C3c4ccccc4C(c4ccccc43)[C@@H]2C1=O)c1ccccc1 (stereo not given in full)	i	i	i	i	i	i
CN1C[C@@H]2C(c3ccc(Cl)nc3)C3(c4ccc(C#N)cc4)CC2(C3)[C@H]1c1ccccc1 (stereo not given in full)	i	55.0	i	i	i	i
Cc1cccc(S(=O)(=O)C(C#N)c2nc3ccccc3nc2N2CCCC2)c1 (stereo not given)	i	i	i	i	i	26.7
Oc1ccccc1N=Cc1c(O)ccc2ccccc12	i	i	i	i	22	i
COc1cccc(NC(=O)Nc2ccncc2)c1	i	i	i	i	i	i
CCN(CC)CCOC(=O)/C=C/c1ccccc1	i	i	i	i	i	i
O=C(CCCCCNC(=O)c1ccccc1Cl)N/N=C/c1ccco1	i	i	i	i	i	i
O=C(c1cc(COc2cccc(C(F)(F)F)c2)on1)N1CCC(c2ccncc2)CC1	i	38.1	i	i	i	i
CCN(CC)CCNC(=O)C12CC3CC(C)(CC(C)(C3)C1)C2	i	39.8	i	i	i	i
O=C(Nc1cccc(-c2nc3ncccc3o2)c1)c1cc2ccccc2o1	i	i	i	i	i	26
O=C(Nc1ccc(S(=O)(=O)Nc2ncccn2)cc1)c1cccc([N+](=O)[O-])c1	i	i	i	i	i	i
CN1CCN(c2ccc(NC(=O)c3cccc(S(=O)(=O)N4CCCC4)c3)cc2)CC1	i	47	i	i	i	i
COc1cccc(/C=C/C2=CC(C)(C)NC(=S)N2)c1	i	i	i	i	i	i
CCOC(=O)C1CCN(CCCSc2ccc(Cl)cc2)CC1	i	28	i	i	i	i
COc1ccc(CCNC(=O)c2cc3ccc(Cl)cc3nc2N)cc1	nt	nt	i	i	nt	33.3
COCc1[nH]c(=S)[nH]c(=O)c1C	i	i	i	i	i	i
O=C(CNCCc1ccc(Cl)cc1)Nc1ccc(C(=O)N2CCCCC2)cc1	i	i	i	i	i	i
COC(=O)c1cc(OC)c(OC)cc1NC(=O)c1ccc(OC)cc1	i	i	20.1	i	i	25.7
Cc1ccc(OCC(=O)OCC(=O)Nc2sccc2C(N)=O)cc1C	i	i	i	i	i	33
COCCCN1CCN(C2Cc3ccccc3Sc3ccc(Cl)cc32)CC1 (stereo not given)	i	47	i	i	i	i
CCCn1c(N)c(C(=O)CSc2nc(C)nc3sc(C)c(C)c23)c(=O)[nH]c1=O	i	i	i	i	i	i
COc1ccc(CNC(=O)C[C@@H]2C[C@H]3c4cc(NC(=O)C5CCC5)ccc4O[C@H]3[C@@H](CO)O2)cc1	i	i	i	i	i	i
CC(=O)Nc1ccc(SCC(=O)Nc2ccccc2-c2ccccc2)cc1	i	i	i	i	i	30
Cc1onc(-c2ccccc2Cl)c1C(O)c1ccc(F)cc1 (stereo not given)	i	i	i	i	i	i
COc1cccc(-c2c(C(=O)N/N=C/c3cccs3)nnn2-c2nonc2N)c1	i	i	31.7	i	44.1	i
SMILES	CHRM1 PAM	M1 antag	CHO-K1 Ca ag	CHO-K1 Ca PAM	CHRM1 agonist	CHO-K1 Ca antag
Cc1cc(OCCCCN2C(=O)NC(C)(C)C2=O)ccc1[N+](=O)[O-]	i	i	17	i	i	i
COc1ccc(NC(=S)NCc2ccco2)cc1	i	i	i	i	i	i
O=S(=O)(Nc1cccnc1)c1ccccc1	i	i	i	i	i	i
c1ccc(CSc2nnc(-c3ccncc3)o2)cc1	i	i	i	i	i	i
Cc1cc(C)cc(OCC(=O)Nc2ccc(N3CCN(C(=O)c4ccco4)CC3)cc2)c1	i	32.9	i	i	i	i
O=C(Nc1cc(Cl)ccc1Cl)P(=O)(O)c1ccccc1	i	i	i	i	i	i
CCCC[n+]1ccn(-c2nc3ccccc3nc2[N-]S(=O)(=O)c2ccccc2)c1	i	i	i	i	19.1	i
CC1CCCN(C(=O)N2c3ccccc3Sc3ccccc32)C1 (stereo not given)	i	i	i	i	i	i
CCOC(=O)Nc1ccc2c(c1)N(C(=O)OCCN(C)C)c1ccccc1CC2	i	31!	i	i	i	i
COc1ccc(NS(=O)(=O)c2ccc(NC(=O)C(CCSC)NC(N)=O)cc2)cc1 (stereo not given)	i	i	i	i	i	i
O=c1cc(CN2CCN(S(=O)(=O)c3ccccc3[N+](=O)[O-])CC2)nc2sccn12	i	i	i	i	i	i
CC(C)(Cc1nc2ccccc2[nH]1)c1nc2ccccc2[nH]1	i	i	i	i	i	i
N#CCCN1CCN(C(=S)c2ccc(-c3cc(Cl)ccc3Cl)o2)CC1	i	30	i	i	i	i
O=C(COC(=O)c1ccc(F)c(S(=O)(=O)N2CCOCC2)c1)NCc1ccc(Cl)cc1	i	i	i	i	i	i
O=C(Nc1ccc(N2CCN(c3ccc(C(F)(F)F)cn3)CC2)nc1)c1cccs1	i	i	i	i	i	i
CC(=O)c1c(C)[nH]c(C(=O)COC(=O)C2(C)CC2(Cl)Cl)c1C (stereo not given)	i	i	20.2	i	i	i
Cc1nc2c(cc1N)nc(C)n2Cc1ccccc1	i	i	i	i	i	i
CCCOc1ccc(CNC(=O)CCC(=O)n2ncc3cc(C)ccc32)cc1	i	i	i	i	i	i
COc1ccc(SCC(O)Cn2c3ccccc3c3ccccc32)c(OC)c1 (stereo not given)	nt	nt	i	i	nt	i
O=C(NCCCN1CCCCC1)c1ccc2c(c1)NC(=O)c1ccccc1S2	i	42.8	i	i	i	i
CN1CCC(=NNc2ncnc3sc4c(c23)CCCC4)CC1	i	i	i	i	i	27.1
O=c1c(C(c2ccc(O)cc2)c2c(O)nc3n(c2=O)CCS3)c(O)nc2n1CCS2	i	i	i	i	i	24
CCCn1c(=O)c(C(=O)NCc2ccccc2Cl)c(O)c2ccccc21	i	i	i	i	i	i
O=c1c(O)c(-c2ccc(O)cc2)oc2cc(O)cc(O)c12	i	i	i	i	19	i
CCCN1CCN(C(=O)c2oc3ccccc3c2NC(=O)COc2ccc(OC)cc2)CC1	i	i	i	i	i	i
